Measurements as given in PubChem BioAssay AID2320 (National Center for Advancing Translational Sciences (NCATS), 2010).
Records with an inconclusive call do not appear. A call without a number means that no potency is given here. Activity calls are given as the source filed them. Calls come from the whole dose curve.
Potency is the fitted concentration of half-maximal effect.

Test: A qHTS for Small Molecule Inhibitors of Shiga Toxin (Confirmatory); note: nearly all actives have a fitted effect of over 75% in size
Details: Cell-based Shiga toxin protection reporter assay; series mostly up to 38.3 µM
For `CC1CCc2sc(C(=O)NN)cc2C1` (centres undefined), the Potency was “inactive”.
With `CN1CCN(Cc2ccc(N)cc2)CC1` the Potency was “inactive”.
In the case of `NNC(=O)c1ccc(NS(=O)(=O)c2ccc(Br)cc2)cc1`, the Potency was “inactive”.
In the case of `Cc1cc(C)c2nc(-c3ccccn3)cc(C(=O)NCc3ccco3)c2c1`, the Potency was 15.9 µM (active).
In the case of `CC(=O)N/C(=C\c1ccccc1)C(=O)Nc1ccccc1C`, the Potency was 0.0798 µM (active).
In the case of `O=C(NCCc1c[nH]c2ccccc12)C(F)(F)F`, the Potency was “inactive”.
In the case of `Cc1nc(SCC(=O)Nc2cc(C)on2)c2c3c(sc2n1)CCCC3`, the Potency was “inactive”.
In the case of `O=C(Cc1c(F)cccc1Cl)c1ccc(O)cc1O`, the Potency was “inactive”.
With `CS(=O)(=O)N(CC(=O)Nc1ccccc1Sc1ccccc1)C1CCCCC1` the Potency was “inactive”.
In the case of `COc1ccccc1C(=O)Nc1ccc(N2CCN(C(C)=O)CC2)cc1`, the Potency was “inactive”.
For `O=C(O)C1CCCCC1C(=O)Nc1ccc(-c2ccccc2)cc1` (centres undefined), the Potency was 10 µM (active).
In the case of `CCn1cc(C(=O)NCc2ccccc2Cl)cn1`, the Potency was “inactive”.
In the case of `CCOc1ccccc1NC(=O)CCS(=O)(=O)c1cccs1`, the Potency was “inactive”.
For `CCn1c(SCC(=O)NCc2ccco2)nc2c1c(=O)n(C)c(=O)n2C`, the Potency was “inactive”.
For `COc1ccccc1CNC(=O)Cn1cc([N+](=O)[O-])ccc1=O`, the Potency was “inactive”.
With `CSc1ccc(/C=C/C(=O)N2CCN(c3ccccn3)CC2)cc1` the Potency was “inactive”.
In the case of `O=C(Cc1c[nH]c2ccccc12)NCc1ccc(Cl)cc1`, the Potency was “inactive”.
In the case of `CCCc1nc2ccccc2c(=O)n1NC(=O)c1c(O)c2ccccc2[nH]c1=O`, the Potency was 14.2 µM (active).
In the case of `CCN1CCN(Cc2c(O)ccc3c(=O)c(-c4ccc(OC)c(OC)c4)c(C(F)(F)F)oc23)CC1`, the Potency was “inactive”.
